# The entries come from a sample that favours hits as a whole.
# Bm FixLJ act: B. multivorans fixK reporter activation; B. multivorans fixK-promoter GFP reporter, 18 h; stronger effect = higher value; z-score (concentration not given with the values); hit rate 0.3% among 29,000;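 active = replicate mean overnight rise in green fluorescent reporter signal, 3 or more SD over negative controls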
# * marks the source's active call; other numbers are inactive results.
SMILES,Bm FixLJ act
C=CCC(CC=C)(CNC(=O)C(=O)Nc1cc(C)ccc1OC)c1ccc(OC)c(OC)c1,1.33
CN1CCCC1CCNc1ccc(-c2nc(-c3ccccc3F)no2)cn1 (configuration not stated),-1.04
Cc1cc(C)c(NC(=O)Cn2c(=O)n(Cc3ccc(C(=O)NCc4ccco4)cc3)c(=O)c3sccc32)c(C)c1,4.53*
COc1ccc(CN2CCN(CC(=O)O)C(=O)C2C)c(C)c1 (configuration not stated),-0.1
COc1ccc(-c2nn(-c3ccccc3)cc2C(=O)Nc2ccccc2OC)cc1,4.62*
COc1cc(NC(=O)c2cc(-c3ccc4c(c3)OCO4)on2)cc(OC)c1OC,3.73*
CC(C)CN1CC(C(=O)N2CCC(c3cc(=O)[nH]cn3)CC2)CCC1=O (configuration not stated),0.42
CC(C)Cc1cc(C(=O)NC2CCOCC2Oc2ccc(C#N)cc2)on1 (configuration not stated),0.06
O=c1oc2c3c(ccc2c2ccccc12)OCN(Cc1ccccc1Cl)C3,0.8
O=C(Cn1ncc2c3ccccc3n(Cc3ccc(Cl)cc3)c2c1=O)NCCC1=CCCCC1,6.41*
Cc1ccc(NC2=C(c3ccc(C(F)(F)F)cc3)C(=O)c3ccccc32)cc1C,3.28*
CCOc1ccccc1CNCc1c(C(=O)O)c(C)n(Cc2ccc(Cl)cc2)c1C,0.02
CCN1CCC(CCNC(=O)N(C)Cc2cn[nH]c2-c2ccc(F)cc2)CC1,-0.55
COCCN1CCC(C(=O)N2CCC3OCc4cnnn4C3C2)CC1 (configuration not stated),-0.3
CC(C)(C)c1ccc(C2Sc3ccccc3NC3=C2C(=O)c2ccccc23)cc1 (configuration not stated),3.48*
C=CCN(C)C(=O)Cn1c(Cc2ccccc2)nn(-c2ccc(OC)cc2)c1=O,-1.59
CCCOc1ccc(C(=O)Nc2ccc(NC(=O)c3ccccc3)c(Br)c2)cc1,-0.53
COc1ccc(NC(=O)c2cc(-c3ccc4c(c3)OCO4)on2)c(OC)c1,-0.07
COc1ccccc1OCC(=O)Nc1c(C(=O)c2ccc(C)cc2)oc2ccccc12,-2.11
CSc1cccc(Nc2cc(C(=O)NCCc3ccc(Cl)cc3)c3ccccc3n2)c1,1.99
Cc1cc(C(F)(F)F)n2nc(C(=O)NCC3CCOC3)cc2n1 (configuration not stated),-0.17
CC1CCc2noc(NC(=O)c3ccccc3[N+](=O)[O-])c2C1 (configuration not stated),3.56*
COc1ccccc1C(=O)Nc1ccc(OCc2cc(=O)n3cc(C)sc3n2)cc1,0.27
CN1C(C(=O)c2ccccc2)=C(NC(=O)c2ccc(F)cc2)c2ccccc2S1(=O)=O,7.46*
C[C@H](N)[C@H](O)c1cccc(O)c1,-1.48
SMILES,Bm FixLJ act
O=C(c1ccc(-c2ccccc2OCCn2ccnc2)cc1)N1CCOCC1,-1.01
CCc1nc(C)c(CNS(=O)(=O)N2CCCC(COC)C2)s1 (configuration not stated),-3.47
C=C(C)CN1CCN(C(=O)c2ccccc2-n2cnnc2)CC1,-0.3
CC(C)Oc1ccccc1-c1nc(SCC(=O)c2ccc(F)cc2)n[nH]1,-1.86
CCCN1CCC(N2CC(O)C(Cc3cnccn3)C2)CC1 (configuration not stated),-1.46
CCCCOc1nnc(-c2ccc(OCC)cc2)c2ccccc12,-0.84
COC1CN(C(=O)c2ccc(Cl)s2)CC1Cc1cc(C)no1 (configuration not stated),-1.18
COCCCNC(=O)C1CCN(c2cc(C)nc3c(-c4ccc(OC)c(OC)c4)c(C)nn23)CC1,-0.82
COc1ccccc1NC(=O)CSc1oc(-c2ccco2)nc1S(=O)(=O)c1ccc(C)cc1,-1.53
c1ccc(CCc2n[nH]c(CN3CCOc4ccccc4C3)n2)cc1,-1.74
COCCNC(=O)c1ccc(OC2CCN(C(=O)C(C)O)CC2)c(Cl)c1 (configuration not stated),-0.51
O=C(O)c1ccccc1Nc1cccc(C(F)(F)F)c1,-1.52
CN1CCN(C(=O)Cn2ncc3c4ccccc4n(Cc4ccc(F)cc4)c3c2=O)CC1,-1.66
Cc1cc(C)cc(NC(=O)CSc2oc(-c3ccco3)nc2S(=O)(=O)c2ccccc2)c1,-1.47
Cc1cccc(C2=Nc3ccccc3N=C(c3cc(Cl)ccc3O)C2)c1,1.45
COc1ccccc1-n1cc(C(=O)N2CCC3(CC2)CN(C)C(=O)O3)cn1,1.37
Cc1cc(C)c(Cn2c3ccccc3c3cnn(CC(=O)NCCC4=CCCCC4)c(=O)c32)c(C)c1,-1.87
C=CCC(CC=C)(CNC(=O)C(=O)Nc1cccc(C(F)(F)F)c1)c1ccccc1,3.71*
Cc1cnc(C)c(-c2cc(O)c3c(c2)CN(CCSC(C)C)CCO3)n1,-1.46
CCCC1C=CCN1C(=O)c1coc(COc2ccc(OC)cc2)n1 (configuration not stated),-0.95
COc1ccc(Nc2c3c(nc4ccccc24)CCC3)cc1Cl,-3.55
CN(c1ccc(C(=O)NCc2noc(-c3cccs3)n2)cc1)S(C)(=O)=O,-0.06
Cc1cc2c(SCC(=O)NC(C)c3csc(C)n3)ncnc2s1 (configuration not stated),0.11
CC(=O)NCc1cc2n(n1)CCN(S(=O)(=O)c1cc(C)cs1)C2,-0.79
Cc1ccc(CNC(=O)c2ccc(Cn3c(=O)c4ccccc4n(CC(=O)Nc4c(C)cc(C)cc4C)c3=O)cc2)cc1,-0.52
SMILES,Bm FixLJ act
CCCC(CCC)C(=O)NC1COCC1Cc1ccncc1 (configuration not stated),0.63
CN(CCCN1CCCCCC1)c1cc(C2CC(N)C2)nc(N)n1 (configuration not stated),0.77
COCCNC(=O)CCn1c(=O)c2cc(OC)c(OC)cc2n(CC(=O)Nc2ccccc2OC)c1=O,4.61*
COc1ccc(CNC(=O)c2ccc(CNS(=O)(=O)c3ccc(OC)cc3)cc2)cc1,0.21
O=C1c2ccccc2-c2onc3c(NCCO)cc(NC4CCCCC4)c1c23,-1.7
CN1C(C(=O)c2ccccc2)=C(NC(=O)c2ccccc2Br)c2ccccc2S1(=O)=O,3.63*
CCOC(=O)c1ccccc1NC(=O)NCc1cccn1Cc1ccc(F)cc1,1.6
CC(C)(C)n1ccc(C(=O)NC(Cn2cccn2)c2ccccc2)c1 (configuration not stated),0.26
COc1ccc(NC(=O)CSc2oc(-c3ccco3)nc2S(=O)(=O)c2ccccc2)c(OC)c1,6.81*
COc1ccccc1-c1noc(CSc2nnc(Cc3ccccc3)n2-c2ccc(C)c(C)c2)n1,-0.88
CCC(C)n1c(=N)c(C(=O)NCc2ccco2)cc2c(=O)n3cc(C)ccc3nc21 (configuration not stated),-1.52
CCNc1cc(N2CCN(C3CCCCC3)CC2)c2noc3c2c1C(=O)c1ccccc1-3,-1.12
O=C(CN(CCc1ccccc1)S(=O)(=O)c1ccc(Br)cc1)NCc1ccc(Cl)cc1,0.62
COc1ccc(O)c(C2=Nc3ccccc3N=C(c3ccccc3)C2)c1,3.7*
CCN(C(=O)C1CCN(S(=O)(=O)c2cc(Br)cc3c2N(C(C)=O)CC3)CC1)c1cccc(C)c1,-0.46
O=C(O)c1ccc(NC(=O)c2cn(-c3ccccc3)nc2-c2ccc(Br)cc2)cc1,-0.52
